# From PubChem BioAssay AID1508601 (ICCB-Longwood Screening Facility, Harvard Medical School, 2020)
# Values joined by “and” are separate entries in the source; they are usually repeats but may differ in a detail not shown here. Equal entries are not always repeated. Among all 5,700 compounds or so, about 85 (1%) were called active. Rule as the data show it: active = p53-positive nuclei above about 36% (passing the limit was not always enough); inactive = the rest. The full list was thinned out, with actives kept by preference. Some compounds were tested as several samples or in several runs, with calls that do not always agree.
# How the values were obtained:
# [1] = nuclear p53 accumulation, HPV+ cells – imaging, p53-positive nuclei imaging, 24 h, 48 h (AID 1508601); conditions: 24/48 h
# [2] = molecular target: Cellular tumor antigen p53 (Homo sapiens) (UniProt P04637); experiment: as above; conditions: 24/48 h, stronger effect = higher value
# [3] = measured here: cell number at 24 h, concentration not given here
# [4] = measured here: cell number at 48 h, concentration not given here
# [5] = measured here: p53 positive nuclei at 24 h, concentration not given here
# [6] = measured here: cell number at 24 h, Library stock concentration: 10 mM
# [7] = measured here: cell number at 48 h, Library stock concentration: 10 mM
# [8] = Library stock concentration: 10 mM
# [9] = measured here: p53 positive nuclei at 24 h, Library stock concentration: 10 mM
# Chain of Cellular tumor antigen p53 (Homo sapiens) (P04637 whole entry, looked up): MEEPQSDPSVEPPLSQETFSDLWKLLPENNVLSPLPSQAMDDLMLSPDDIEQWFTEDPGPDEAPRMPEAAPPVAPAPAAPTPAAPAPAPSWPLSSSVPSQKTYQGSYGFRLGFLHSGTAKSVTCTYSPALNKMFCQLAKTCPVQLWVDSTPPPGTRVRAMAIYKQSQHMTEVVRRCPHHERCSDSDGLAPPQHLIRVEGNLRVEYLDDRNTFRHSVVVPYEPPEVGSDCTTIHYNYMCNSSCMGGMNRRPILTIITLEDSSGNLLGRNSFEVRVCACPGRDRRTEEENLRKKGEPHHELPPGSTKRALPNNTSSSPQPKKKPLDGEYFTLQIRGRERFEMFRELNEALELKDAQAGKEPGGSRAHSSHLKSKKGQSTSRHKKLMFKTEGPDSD
compound,measurement,setting,value
O=C1c2ccccc2C(=O)c2ccccc21,"nuclei count, normalised",[1]; [3],102%
same,"nuclei count, normalised",[1]; [4],96.8%
same,"p53-positive nuclei, normalised",[2]; concentration not given here,-0.00139% (inactive)
same,"p53-positive nuclei, normalised",[2]; [5],-0.102%
CC1=CC(=O)c2c(O)cccc2C1=O,"nuclei count, normalised","[1]; measured here: cell number at 24 h, Library stock concentration: 500 nM",119%
same,"nuclei count, normalised","[1]; measured here: cell number at 24 h, Library stock concentration: 1.5 uM",116%
same,"nuclei count, normalised","[1]; measured here: cell number at 24 h, Library stock concentration: 4.6 uM",126%
same,"nuclei count, normalised","[1]; measured here: cell number at 24 h, Library stock concentration: 13.7 uM",115%
same,"nuclei count, normalised","[1]; measured here: cell number at 24 h, Library stock concentration: 41 uM",118%
same,"nuclei count, normalised","[1]; measured here: cell number at 24 h, Library stock concentration: 123 uM",108%
same,"nuclei count, normalised","[1]; measured here: cell number at 24 h, Library stock concentration: 370 uM",94.6%
same,"nuclei count, normalised","[1]; measured here: cell number at 24 h, Library stock concentration: 1.111 mM",55.5%
same,"nuclei count, normalised","[1]; measured here: cell number at 24 h, Library stock concentration: 3.333 mM",48.6%
same,"nuclei count, normalised",[1]; [6],49%
same,"nuclei count, normalised","[1]; measured here: cell number at 48 h, Library stock concentration: 500 nM",113%
same,"nuclei count, normalised","[1]; measured here: cell number at 48 h, Library stock concentration: 1.5 uM",115%
same,"nuclei count, normalised","[1]; measured here: cell number at 48 h, Library stock concentration: 4.6 uM",120%
same,"nuclei count, normalised","[1]; measured here: cell number at 48 h, Library stock concentration: 13.7 uM",115%
same,"nuclei count, normalised","[1]; measured here: cell number at 48 h, Library stock concentration: 41 uM",118%
same,"nuclei count, normalised","[1]; measured here: cell number at 48 h, Library stock concentration: 123 uM",111%
same,"nuclei count, normalised","[1]; measured here: cell number at 48 h, Library stock concentration: 370 uM",102%
same,"nuclei count, normalised","[1]; measured here: cell number at 48 h, Library stock concentration: 1.111 mM",32.4%
same,"nuclei count, normalised","[1]; measured here: cell number at 48 h, Library stock concentration: 3.333 mM",31.9%
same,"nuclei count, normalised",[1]; [7],32.5%
same,"p53-positive nuclei, normalised",[2]; Library stock concentration: 500 nM,-0.129% (inactive)
same,"p53-positive nuclei, normalised",[2]; Library stock concentration: 1.5 uM,-0.0912% (inactive)
same,"p53-positive nuclei, normalised",[2]; Library stock concentration: 4.6 uM,0.131% (inactive)
same,"p53-positive nuclei, normalised",[2]; Library stock concentration: 13.7 uM,-0.0585% (inactive)
same,"p53-positive nuclei, normalised",[2]; Library stock concentration: 41 uM,-0.0569% (inactive)
same,"p53-positive nuclei, normalised",[2]; Library stock concentration: 123 uM,0.196% (inactive)
same,"p53-positive nuclei, normalised",[2]; Library stock concentration: 370 uM,-0.0821% (inactive)
same,"p53-positive nuclei, normalised",[2]; Library stock concentration: 1.111 mM,48.3% (active)
same,"p53-positive nuclei, normalised",[2]; Library stock concentration: 3.333 mM,2.14% (inactive)
same,"p53-positive nuclei, normalised",[2]; [8],-0.248% (inactive)
same,"p53-positive nuclei, normalised","[2]; measured here: p53 positive nuclei at 24 h, Library stock concentration: 500 nM",0.0252%
same,"p53-positive nuclei, normalised","[2]; measured here: p53 positive nuclei at 24 h, Library stock concentration: 1.5 uM",0.031%
same,"p53-positive nuclei, normalised","[2]; measured here: p53 positive nuclei at 24 h, Library stock concentration: 4.6 uM",-0.0368%
same,"p53-positive nuclei, normalised","[2]; measured here: p53 positive nuclei at 24 h, Library stock concentration: 13.7 uM",0.0863%
same,"p53-positive nuclei, normalised","[2]; measured here: p53 positive nuclei at 24 h, Library stock concentration: 41 uM",-0.027%
same,"p53-positive nuclei, normalised","[2]; measured here: p53 positive nuclei at 24 h, Library stock concentration: 123 uM",0.171%
same,"p53-positive nuclei, normalised","[2]; measured here: p53 positive nuclei at 24 h, Library stock concentration: 370 uM",0.0792%
same,"p53-positive nuclei, normalised","[2]; measured here: p53 positive nuclei at 24 h, Library stock concentration: 1.111 mM",61.6%
same,"p53-positive nuclei, normalised","[2]; measured here: p53 positive nuclei at 24 h, Library stock concentration: 3.333 mM",3.81%
same,"p53-positive nuclei, normalised",[2]; [9],-0.148%
C[C@]12NC(Cc3ccccc31)c1ccccc12,"nuclei count, normalised","[1]; measured here: cell number at 24 h, Library stock concentration: 3.33 mM",121%
same,"nuclei count, normalised","[1]; measured here: cell number at 48 h, Library stock concentration: 3.33 mM",112%
same,"p53-positive nuclei, normalised",[2]; Library stock concentration: 3.33 mM,-0.107% (inactive)
same,"p53-positive nuclei, normalised","[2]; measured here: p53 positive nuclei at 24 h, Library stock concentration: 3.33 mM",-0.588%
CCCCC/C=C\C/C=C\C/C=C\C/C=C\CCCC(=O)NCCF,"nuclei count, normalised",[1]; [3],90.3%
same,"nuclei count, normalised",[1]; [4],90.8%
same,"p53-positive nuclei, normalised",[2]; concentration not given here,0.105% (inactive)
same,"p53-positive nuclei, normalised",[2]; [5],-0.0127%
CC1=C(O)C(=O)C=C2C1=CC=C1[C@@]2(C)CCC2(C)C3C[C@](C)(C(=O)O)CC[C@]3(C)CC[C@]12C (stereo partly drawn),"nuclei count, normalised","[1]; measured here: cell number at 24 h, Library stock concentration: 80 uM",94.9%
same,"nuclei count, normalised","[1]; measured here: cell number at 24 h, Library stock concentration: 400 uM",109%
same,"nuclei count, normalised","[1]; measured here: cell number at 24 h, Library stock concentration: 2 mM",92%
same,"nuclei count, normalised",[1]; [6],46.3%
same,"nuclei count, normalised","[1]; measured here: cell number at 48 h, Library stock concentration: 80 uM",95.5%
same,"nuclei count, normalised","[1]; measured here: cell number at 48 h, Library stock concentration: 400 uM",109%
same,"nuclei count, normalised","[1]; measured here: cell number at 48 h, Library stock concentration: 2 mM",91.7%
same,"nuclei count, normalised",[1]; [7],28.8%
same,"p53-positive nuclei, normalised",[2]; Library stock concentration: 80 uM,0.0324% (inactive)
same,"p53-positive nuclei, normalised",[2]; Library stock concentration: 400 uM,0.159% (inactive)
same,"p53-positive nuclei, normalised",[2]; Library stock concentration: 2 mM,0.635% (inactive)
same,"p53-positive nuclei, normalised",[2]; [8],9.53% (inactive)
same,"p53-positive nuclei, normalised","[2]; measured here: p53 positive nuclei at 24 h, Library stock concentration: 80 uM",0.113%
same,"p53-positive nuclei, normalised","[2]; measured here: p53 positive nuclei at 24 h, Library stock concentration: 400 uM",0.398%
same,"p53-positive nuclei, normalised","[2]; measured here: p53 positive nuclei at 24 h, Library stock concentration: 2 mM",0.116%
same,"p53-positive nuclei, normalised",[2]; [9],10.2%
CC1=C(O)C(=O)C=C2C1=CC=C1[C@@]2(C)CC[C@@]2(C)C3C[C@](C)(C(=O)O)CC[C@]3(C)CC[C@]12C (stereo partly drawn),"nuclei count, normalised","[1]; measured here: cell number at 24 h, Library stock concentration: 46 uM",117%
same,"nuclei count, normalised","[1]; measured here: cell number at 24 h, Library stock concentration: 278 uM",114%
same,"nuclei count, normalised","[1]; measured here: cell number at 24 h, Library stock concentration: 1.67 mM",57.4%
same,"nuclei count, normalised",[1]; [6],47.5%
same,"nuclei count, normalised","[1]; measured here: cell number at 48 h, Library stock concentration: 46 uM",112%
same,"nuclei count, normalised","[1]; measured here: cell number at 48 h, Library stock concentration: 278 uM",104%
same,"nuclei count, normalised","[1]; measured here: cell number at 48 h, Library stock concentration: 1.67 mM",48.7%
same,"nuclei count, normalised",[1]; [7],31.9%
same,"p53-positive nuclei, normalised",[2]; Library stock concentration: 46 uM,0.197% (inactive)
same,"p53-positive nuclei, normalised",[2]; Library stock concentration: 278 uM,0.188% (inactive)
same,"p53-positive nuclei, normalised",[2]; Library stock concentration: 1.67 mM,8.51% (inactive)
same,"p53-positive nuclei, normalised",[2]; [8],26.6% (inactive)
same,"p53-positive nuclei, normalised","[2]; measured here: p53 positive nuclei at 24 h, Library stock concentration: 46 uM",-0.0305%
same,"p53-positive nuclei, normalised","[2]; measured here: p53 positive nuclei at 24 h, Library stock concentration: 278 uM",-0.0276%
same,"p53-positive nuclei, normalised","[2]; measured here: p53 positive nuclei at 24 h, Library stock concentration: 1.67 mM",9.81%
same,"p53-positive nuclei, normalised",[2]; [9],29.3%
CC1=C(O)C(=O)C=C2C1=CC=C1[C@@]2(C)CC[C@@]2(C)[C@@H]3C[C@](C)(C(=O)O)CC[C@]3(C)CC[C@]12C,"nuclei count, normalised",[1]; [3],88.7% and 27%
same,"nuclei count, normalised",[1]; [4],109% and 15.7%
same,"p53-positive nuclei, normalised",[2]; concentration not given here,0.0329% (inactive) and 96.6% (active)
same,"p53-positive nuclei, normalised",[2]; [5],0.225% and 93.4%
